# Measured values as given in PubChem BioAssay AID504332 (National Center for Advancing Translational Sciences (NCATS), 2011).
# “And” between values parts separate entries of the source, which are not always exact repeats. Equal entries are not always repeated. The whole screen tested about 350,000 compounds, of which about 31,000 (8.9%) were called active. About 15% were inconclusive and are not listed. Calls come from the whole dose curve; as a rule, active = well fitted inhibition curve with a large enough effect; inconclusive = small, poorly fitted or top-dose-only effect; inactive = no such curve, though single readings can be large or run the other way. What follows is part of a selection rich in actives, with near analogues and random picks from the rest. Some compounds were tested as several samples or in several runs, with calls that do not always agree.
# Molecular target: Histone-lysine N-methyltransferase EHMT2 (Homo sapiens) (UniProt Q96KQ7)
# Test: qHTS Assay for Inhibitors of Histone Lysine Methyltransferase G9a; note: nearly all actives have a fitted effect of over 75% in size
# Conditions: G9a H3K9 monomethylation, AlphaScreen, 2 h; series mostly up to 59 µM; activity, negative = inhibition: at the top concentration
# Summary of the method: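 Readings reflect AlphaScreen signal from monomethyl-H3K9 antibody detection. HMT at 20 nM; substrate b-H3K9 500 nM; cofactor SAM 20 uM; 2 h RT reaction; compounds tested as titrations in qHTS with 15 min preincubation.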
# % is set by controls: 0 for no effect and ±100 for the full control effect; potency is the fitted concentration of half-maximal effect.
# Chain of Histone-lysine N-methyltransferase EHMT2 (Homo sapiens) (Q96KQ7 913-1193 limits assumed): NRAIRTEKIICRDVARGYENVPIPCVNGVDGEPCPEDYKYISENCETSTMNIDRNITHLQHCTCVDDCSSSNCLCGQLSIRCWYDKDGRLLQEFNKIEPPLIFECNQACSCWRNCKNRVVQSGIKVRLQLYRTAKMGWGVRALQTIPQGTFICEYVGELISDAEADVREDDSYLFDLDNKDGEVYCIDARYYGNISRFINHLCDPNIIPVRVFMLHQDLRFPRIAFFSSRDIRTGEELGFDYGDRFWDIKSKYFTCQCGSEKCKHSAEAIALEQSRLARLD
SMILES,"activity, negative = inhibition",Potency
O=C(Cc1ccc(Cl)cc1)NCC(c1cccs1)S(=O)(=O)c1ccc(Cl)cc1 (stereo unspecified),27.5% (inactive),
COc1cccc(NC(=O)CSC2=Nc3ccccc3C3=NC(CC(=O)NC4CCCCC4)C(=O)N23)c1 (stereo unspecified),-0.713% (inactive),
O=S(=O)(c1ccccc1)c1nc(-c2ccccc2)oc1NCCCN1CCOCC1,5.12% [at 102 µM] (inactive),
CCCSc1ncc(Cl)c(C(=O)Nc2c(C(=O)Nc3ccccc3)oc3ccccc23)n1,-2.95% (inactive),
COc1ccc(C=C(C#N)C#N)c(CSc2ccccn2)c1,1.76% [at 102 µM] (inactive),
COc1ccc(NC(=O)ON=C2c3ccccc3-c3ccccc32)cc1,,25.1 µM (active)
Cc1cccc(C(=O)Nc2ccc(-c3nc4ncccc4o3)cc2C)c1,-23.1% (inactive),
O=C(Cn1nnc(-c2ccc(CN3CCOCC3)cc2)n1)NC1CCCCC1,10.1% [at 12.7 µM] (inactive),
CSc1nnc(-c2ccncc2)n1CCCN1CCCC1=O,,50.1 µM (active)
CCN1CCN(CCCNC(=O)c2ccc3c(c2)sc2nc(-c4ccc(OC)cc4)cn23)CC1,-7.7% (inactive),
Cc1ccc(S(=O)(=O)n2cccc2CO)cc1,0.915% [at 2.33 µM] (inactive),
CN(C)c1ccc(/C=N/NC(=O)C(O)c2ccc(Br)cc2)cc1 (stereo unspecified),-46.3% [at 102 µM] (inactive),
CCO/C=C1\C(=O)N(c2ccc(OCC)cc2)C(=O)c2ccccc21,,31.6 µM (active)
CCOc1cc2[nH]c(=S)n(Cc3ccc(C(=O)N4CCN(C)CC4)cc3)c(=O)c2cc1OCC,4.55% [at 102 µM] (inactive),
CCCCN(C)c1nnc(NC(=O)Nc2ccc(Br)c(C)c2)s1,-8.76% (inactive),
CCOc1ccc2nc(N3CCC(C(=O)Nc4cc(C)ccc4C)CC3)sc2c1,-3.63% (inactive),
O=C(NCC(=O)N1CCCCCCC1)c1ccccc1Cl,8.52% [at 12.7 µM] (inactive),
Cc1nc2ccn(Cc3cccnc3)c(=O)c2cc1C(=O)N1CCN(c2ccccc2F)CC1,7.35% (inactive),
CCC(C)N(C(=O)COC(=O)c1nc(Cl)ccc1Cl)C1CCS(=O)(=O)C1 (stereo unspecified),-0.744% [at 0.501 µM] (inactive),
CCOC(=O)c1sc(NC(=O)CSc2nc(C)cc(C(F)(F)F)n2)c(C#N)c1C,,11.2 µM (active)
Cc1ccc(OCC(=O)Nc2nnc(-c3ccco3)s2)cc1,-20.3% [at 102 µM] (inactive),
CCCOc1ccc(-c2cccc(NS(=O)(=O)c3ccccc3)c2)nn1,-0.99% (inactive),
COc1ccc(NC(=O)C(=O)NCC(c2ccco2)N2CCc3ccccc3C2)cc1 (stereo unspecified),24.1% [at 2.33 µM] (inactive),
Cc1ccc(C)c(N2CCN(C(=O)C3CCC(CNS(=O)(=O)c4cccs4)CC3)CC2)c1 (stereo unspecified),-7.4% (inactive),

SMILES,"activity, negative = inhibition",Potency
COc1ccc(C(C)(C)C)cc1NC(=O)CCN1C(=O)C2CCCCC2C1=O (stereo unspecified),-24.5% [at 12.7 µM] (inactive),
CCOC(=O)c1sc(NC(=O)CSc2nnc(-c3ccco3)o2)c(C(=O)OCC)c1C,-13.7% (inactive),
COc1ccc(S(=O)(=O)NCc2cccn2Cc2cccc(C)c2)cc1Cl,-4.35% (inactive),
Cc1ccc(Cn2c(=O)n(Cc3nc(-c4ccccc4)no3)c(=O)c3cc4c(cc32)OCO4)cc1,-6.65% (inactive),
CCN(C(=O)COC(=O)Cc1c(F)cccc1Cl)c1c(N)n(Cc2ccccc2)c(=O)[nH]c1=O,1.45% [at 12.7 µM] (inactive),
C=CCn1c(SCC(=O)NC23CC4CC(CC(C4)C2)C3)nc(O)cc1=O,18.6% (inactive),
O=C(NCC1CCCO1)c1cc2c(s1)CCCC2 (stereo unspecified),29.8% [at 12.7 µM] (inactive),
COC(=O)c1nc(NC(=O)c2ccc(C(C)(C)C)cc2)n[nH]1,,31.6 µM (active)
CCOC(=O)c1sc(=S)n2c1[nH]c(=O)c1ccc(C(=O)OC)cc12,,7.94 µM (active)
COc1cc(C(=S)NC2CCCCC2)ccc1O,,35.5 µM (active)
O=C(c1ccccc1)c1ccc2nc(N3CCCCC3)c3nncn3c2c1,,44.7 µM (active)
C=CCC(NC(=O)Cc1ccccc1)C(=O)NCCC (stereo unspecified),5.83% [at 0.501 µM] (inactive),
CCOc1ccccc1CNCc1c(C(=O)O)c(C)n(Cc2ccc(C)cc2)c1C,-1.87% (inactive),
CSC(=S)N/N=C/c1c[nH]c2ccccc12,-9.3% (inactive),
COc1ccc(CCNc2nc(-c3ccc(F)cc3)cc(C(F)(F)F)n2)cc1OC,24.8% (inactive),
CCC(C)Sc1nc2c(c(=O)[nH]c(=O)n2C)n1CC(O)COc1cccc2ccccc12 (stereo unspecified),,7.94 µM (active)
Cc1nn(Cc2ccccc2)c(C)c1C(=O)NCCCN1CCCC1=O,10.5% [at 12.7 µM] (inactive),
CCCCN(C(=O)c1nn(C)c(=O)c2ccccc12)c1c(N)n(CCC)c(=O)[nH]c1=O,-30.6% [at 12.7 µM] (inactive),
CN(C(=O)COc1ncnc2c1cnn2-c1ccccc1)C1CCCCC1,25.1% [at 0.0925 µM] (inactive),
Cc1cn([C@H]2CC(F)[C@@H](CO)O2)c(=O)[nH]c1=O (stereo partly specified),8.73% [at 12.7 µM] (inactive),
CCCSc1ncc(Cl)c(C(=O)Nc2sc3c(c2C(=O)NCCOC)CCCC3)n1,-44.5% (inactive),
O=C(NCc1ccccc1Cl)C(=O)NCC1CCCN1S(=O)(=O)c1cccs1 (stereo unspecified),1.3% [at 102 µM] (inactive),
CSc1nn(Cc2cccc(C)c2)c(N)c1S(=O)(=O)c1ccccc1,-1.54% (inactive),
COc1ccccc1C(=O)NNC(=O)CCN1C(=O)/C(=C\c2ccccc2)SC1=S,-11.8% [at 102 µM] (inactive),

SMILES,"activity, negative = inhibition",Potency
COc1ccccc1CNc1nc(-c2c(C)noc2C)nc2ccccc12,-6.92% [at 0.501 µM] (inactive),
O=C(CN1CCN(c2ccc(F)cc2)CC1)Nc1cccc(C(F)(F)F)c1,,50.1 µM (active)
Cc1cccc(C(=O)NCCCN2CCCC2=O)c1,16.7% [at 102 µM] (inactive),
CCC1Nc2ncnc(N3CCN(c4ccccc4)CC3)c2N(Cc2ccc(Cl)cc2)C1=O (stereo unspecified),3.93% [at 2.33 µM] (inactive),
CCNC(=S)Nc1cccc(Cl)c1C,19.4% (inactive),
O=C1Nc2c(Br)cc(Br)cc2C1(O)N1CCOCC1 (stereo unspecified),5.27% [at 12.7 µM] (inactive),
CCOc1ccc(-c2cc3c(=O)n(CC(=O)NCc4ccc(OC)cc4)ccn3n2)cc1,0.34% [at 12.7 µM] (inactive),
COc1ccccc1NC(=O)C1=C(C)Nc2ncnn2C1c1ccc(C)o1 (stereo unspecified),-42.2% [at 12.7 µM] (inactive),
Cc1ccc(OCCCC(=O)NC(C)c2ccccc2)c(C)c1 (stereo unspecified),-28.9% [at 102 µM] (inactive),
c1ccc(-n2ncc(-c3nn[nH]n3)n2)cc1,,50.1 µM (active)
Cc1cc2nc(SCCN3CCOCC3)[nH]c2cc1C,12.3% (inactive),
Cc1cccc(C(=O)Nc2ccc(-c3nc4ccccc4s3)c(C)c2)c1,10.3% (inactive),
Cc1cccc(N2Cc3ccccc3C2=NC(=O)c2ccc(Cl)nc2)c1,,11.2 µM (active)
COc1ccc(Cn2cc(C(=O)c3ccc(C)cc3)c(=O)c3cc(OC)c(OC)cc32)cc1,-4.14% (inactive),
COc1cc2nc(Cl)nc(NCCO)c2cc1OC,-40.9% [at 102 µM] (inactive),
CCOC(=O)c1c(C)oc2ccc(OCC(=O)N(CC)CC)cc12,8.65% (inactive),
CC(C)OCCCNc1nc2c(c(=O)n(Cc3ccccc3F)c(=O)n2C)n1C,,22.4 µM (active)
Cc1cccc(C)c1NC(=O)CNC(=O)c1c(C)nn(-c2ccccc2)c1C,1.23% [at 102 µM] (inactive),
CCN(CC)CCOc1ccc2c(c1)C(=NNC(=O)c1ccccn1)c1cc(OCCN(CC)CC)ccc1-2,,22.4 µM (active)
CCc1nnc(NS(=O)(=O)c2ccc(NC(=S)NC(=O)c3cccs3)cc2)s1,-49.2% [at 102 µM] (inactive),
CNc1nnc(-c2ccco2)s1,6.5% [at 102 µM] (inactive),
COc1ccc(C2=NOC(Cn3nc(C(=O)NCc4ccc5c(c4)OCO5)cc3-c3ccccc3)C2)cc1 (stereo unspecified),1.74% [at 2.33 µM] (inactive),
O=[N+]([O-])c1ccc2nc(-c3ccccn3)[nH]c2c1,3.58% [at 102 µM] (inactive),
COc1ccc(CCNC(=O)CCc2c(C)nc3c(c(C)nn3-c3ccc(C)c(C)c3)c2C)c(OC)c1OC,-1.62% (inactive),

SMILES,"activity, negative = inhibition",Potency
C=CCn1c(CCNC(=O)c2cccs2)n[nH]c1=S,,11.2 µM (active)
Cc1noc(NS(=O)(=O)c2ccc(N/C=C/C(=O)c3ccccc3)cc2)c1C,-38.3% [at 2.33 µM] (inactive),
COCCCNC(=S)NCCNc1nc2cc(C)c(C)cc2cc1C#N,20% (inactive),
COc1ccc(C=Nc2cccc3ncccc23)cc1,-38.4% [at 102 µM] (inactive),
Cc1ccc(F)cc1NC(=O)c1cccc(N(C)C)c1,13.5% (inactive),
N=C1/C(=C/c2cccn2-c2cccc([N+](=O)[O-])c2)C(=O)N=C2SC=CN12,29.7% [at 102 µM] (inactive),
Cc1ccc2[nH]c3c(=O)n(CC(=O)NC(C)C)ncc3c2c1,-25.7% (inactive),
CCOC(=O)c1sc(NC(=O)COc2ncnc3ccccc23)c(C(=O)OCC)c1C,-4.04% (inactive),
Cc1ccc2nc(SCC(=O)Nc3cccc4ccccc34)nc(=O)n2c1,-26.2% [at 102 µM] (inactive),
O=C(NCCCO)C(=O)Nc1c2c(nn1-c1ccccc1)CSC2,,10 µM (active)
Clc1ccc(C(Cn2ccnc2)OCc2ccsc2Cl)c(Cl)c1 (stereo unspecified),-28.9% [at 12.7 µM] (inactive),
COc1ccc(C2=NS(=O)(=O)N(C)C(C(=O)NC(C)c3ccccc3)=C2)cc1 (stereo unspecified),,inactive and 14.1 µM (active)
CCCCn1nc(C(=O)Nc2cccc(C(=O)NC3CC3)c2)c2ccccc2c1=O,5.39% [at 2.33 µM] (inactive),
N#Cc1cccc(CN2CCC(=O)N(CCO)CC2)c1,-5.64% [at 102 µM] (inactive),
O=C(CCCCCn1c(=S)[nH]c2ccsc2c1=O)NC1CCCCC1,,10 µM (active)
COc1ccc(C(=O)CCc2ccccc2O)c(OC)c1,13.6% [at 102 µM] (inactive),
CCC1=Nc2cc(C(=O)NCC(C)c3ccccc3)ccc2Sc2ccc(C)cc21 (stereo unspecified),-7.48% (inactive),
O=C(c1ccco1)N1CCC2(CC1)CCN(c1ncccn1)CC2,4.8% [at 12.7 µM] (inactive),
COc1ccc(C(=O)N2CCC(c3nc4ccccc4o3)CC2)cc1,-3.19% (inactive),
COc1ccc(CNC(=O)CS(=O)Cc2nc(-c3cccc(C)c3)oc2C)cc1 (stereo unspecified),-38.3% (inactive),
CCCn1nc(NC(=O)C(C)C)c2cc3cc(OC)ccc3nc21,7.96% [at 102 µM] (inactive),
Nc1c(N(CCCO)C(=O)C2CCCC2)c(=O)[nH]c(=O)n1Cc1ccccc1,-4.25% (inactive),
COc1cc(C(=O)NCC(=O)NCCSc2ccc(Br)cc2)cc(OC)c1OC,10% [at 0.501 µM] (inactive),
Cc1ccc(Cn2c(CCCNC(=O)C3CCCCC3)nc3ccccc32)cc1,-38.9% (inactive),
